Legend:
Type in all cases: functional
[1] = test system: Plasmodium falciparum; assay: GSK_TCMDC: Inhibition of Plasmodium falciparum 3D7 in whole red blood cells, using parasite LDH activity as an index of growth. Test compounds present at 2uM
[2] = test system: Plasmodium falciparum; assay: GSK_TCMDC: Inhibition of Plasmodium falciparum Dd2 in whole red blood cells, using parasite LDH activity as an index of growth. Test compounds present at 2uM
[3] = test system: HepG2; assay: GSK_TCMDC: Percent inhibition of human HepG2 cell line. Test compounds present at 10uM.

Structure (SMILES) | Inhibition [1] [%] | Inhibition [2] [%] | Inhibition [3] [%]
COc1ccc2nccc(N(C)CC3(O)CCN(CCc4ccc5c(c4)NC(=O)CS5)CC3)c2n1.Cl | 91 | 67 | 10
O=C(O)C(F)(F)F.OC1CCCN(Cc2ccc(-c3ccc(-c4nc5cc(F)ccc5[nH]4)cc3)cc2)C1 (centres undefined) | 100 | 79 | 55
Cc1ccc(Sc2ccc(NC(=O)CN3CCN(C(=O)c4ccco4)CC3)cc2)cc1C | 92 | 84 | 14
CCOc1ccc(C(=O)Nc2nonc2-c2ccc(OC)c(OC)c2)cc1 | 95 | 42 | 7
CC(=O)Nc1cccc(C(=O)Nc2cccc(-c3csc(-c4nc5ccccc5[nH]4)c3)c2)c1 | 96 | 97 | 39
COc1cc(OC)cc(-c2nn(-c3ccc([N+](=O)[O-])cc3C#N)c(=S)n2Cc2ccco2)c1 | 100 | 100 | 11
C1=CN(Cc2ccccc2)C=CC1=C1C=Nc2ccccc21 | 90 | 69 | 8
Cc1cccc2nc(-c3ccc(-c4ccc(CN5CCN(C6CCN(C)CC6)CC5)cc4)cc3)[nH]c12.O=C(O)C(F)(F)F | 100 | 100 | 99
CC(C)(C)OC(=O)NCc1ccc(Nc2nnc(-c3ccc(OCC(=O)NCc4cc(C(F)(F)F)cc(C(F)(F)F)c4)c([N+](=O)[O-])c3)o2)cc1 | 97 | 92 | 24
O=C(Cc1cc(F)cc(F)c1)NC1CCN(c2ccnc3cc(Cl)ccc23)C1.O=C(O)C(F)(F)F (centres undefined) | 82 | 100 | 13
Cc1cc(O)nc(NC(=N)NOCCCc2ccccc2)n1 | 100 | 4 | 0
O=C(NCc1ccc(C(F)(F)F)cc1)c1cccc(-c2nnc(-c3cccc(-c4cncnc4)c3)o2)c1 | 96 | 79 | 13
Cc1nc(C)c(-c2ccc(S(=O)(=O)c3ccc(Cl)cc3)cc2)c(O)c1Cl | 98 | 96 | 0
CC(C)CCN1CCC(Oc2ccc(NC(=O)c3ccc4ncccc4c3)cc2Cl)C1.O=C(O)C(F)(F)F (centres undefined) | 95 | 14 | 33
CCCCc1ccccc1NS(=O)(=O)c1ccc(OC)c(N2CCNCC2)c1.Cl | 91 | 2 | 6
COc1cc2nccc(Nc3ccc(OCc4ccccc4)cc3)c2cc1OC | 100 | 99 | 35
COc1ccccc1CCNc1nc(C)cc(NCCC(=O)NCCOc2ccccc2)n1.O=C(O)C(F)(F)F | 85 | 14 | 11
CCCCCCN1CCCN(Cc2ccc(C(=O)Nc3ccc(C(C)C)cc3)cc2)CC1.O=C(O)C(F)(F)F | 93 | 50 | 40
